Experimental data as given in PubChem BioAssay (NCI).
Compounds without any hit were thinned out: in the full panel of roughly 79,000, 15% have a hit. Activity calls are given as the source filed them. No stated cut-off is given here; in the data, active means growth inhibition above about 70%; inactive means the rest.

Key:
[1] = NCI Yeast Anticancer Drug Screen. Data for the rad52 strain (AID 147);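 further: 0% = growth of vehicle-treated control cultures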; settings: S. cerevisiae rad52 mutant growth inhibition, stronger effect = higher value
How it was run: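 Compounds are applied to a genetically defined yeast strain lacking normal DNA damage repair, and inhibition of growth is expressed relative to cultures given vehicle only.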

[2] = NCI Yeast Anticancer Drug Screen. Data for the wt1 strain (AID 149);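 further: 0% = growth of vehicle-treated wt1 cultures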; settings: S. cerevisiae wt1 strain (SPY 50644) growth inhibition, stronger effect = higher value
How it was run: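 Each compound is tested on wt1 yeast and the loss of growth versus vehicle gives the inhibition value.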

[3] = NCI Yeast Anticancer Drug Screen. Data for the rad50EPP+ strain (AID 151);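 further: 0% = growth of vehicle-treated control cultures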; settings: S. cerevisiae rad50 mutant strain, stronger effect = higher value
How it was run: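 Compounds were applied to the rad50EPP+ yeast strain, which bears a defined DNA repair alteration, and growth inhibition was determined relative to vehicle-treated cultures.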

[4] = NCI Yeast Anticancer Drug Screen. Data for the mgt1 strain (AID 153); settings: S. cerevisiae mgt1 mutant growth inhibition, stronger effect = higher value
How it was run: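 Strain: mgt1 yeast, one of a set carrying defined DNA damage repair or cell cycle control alterations. Compound-treated growth compared with vehicle.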

[5] = NCI Yeast Anticancer Drug Screen. Data for the rad50 strain (AID 155);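 further: 0% = growth of vehicle-only cultures of the same strain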; settings: S. cerevisiae rad50 strain growth inhibition, stronger effect = higher value
How it was run: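 Vehicle-treated cultures provide the reference for the growth inhibition reported for compound-exposed, repair-deficient yeast.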

[6] = NCI Yeast Anticancer Drug Screen. Data for the mec2-1 strain (AID 157); settings: S. cerevisiae mec2-1 strain, stronger effect = higher value
How it was run: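 Strain: mec2-1 (DNA repair/cell cycle alteration). Compound exposure, then growth measured; inhibition expressed relative to vehicle.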

[7] = NCI Yeast Anticancer Drug Screen. Data for the rad14 strain (AID 159);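 further: 0% = growth of vehicle-treated control cultures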; settings: S. cerevisiae rad14 strain growth inhibition, stronger effect = higher value
How it was run: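 Inhibition of growth is reported for a repair-deficient yeast mutant following compound treatment, calculated relative to cultures that received vehicle.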

[8] = NCI Yeast Anticancer Drug Screen. Data for the sgs1 mgt1 strain (AID 161);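 further: 0% = growth of cultures given vehicle only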; settings: S. cerevisiae sgs1 mgt1 strain, stronger effect = higher value
How it was run: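 Test agents were incubated with a DNA-repair-mutant yeast strain. Growth was then read and compared against vehicle-treated controls.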

[9] = NCI Yeast Anticancer Drug Screen. Data for the CLN2oe strain (AID 163);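 further: 0% = growth of vehicle-only control cultures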; settings: S. cerevisiae CLN2oe strain, stronger effect = higher value
How it was run: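 Growth of a genetically modified yeast strain is measured after compound exposure and compared with cultures given vehicle alone.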

[10] = NCI Yeast Anticancer Drug Screen. Data for the cln2 rad14 strain (AID 165);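 further: 0% = growth equal to vehicle treated cultures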; settings: S. cerevisiae cln2 rad14 strain, stronger effect = higher value
How it was run: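 Compounds are applied to the cln2 rad14 yeast strain, and growth is then compared with that of vehicle-treated cultures to give inhibition.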

[11] = NCI Yeast Anticancer Drug Screen. Data for the bub3 strain (AID 167); settings: S. cerevisiae bub3 mutant strain, stronger effect = higher value
How it was run: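 Mutant yeast screening strain plus compound; vehicle-treated cultures serve as the 0% inhibition reference.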

[12] = NCI Yeast Anticancer Drug Screen. Data for the wt2 strain (AID 169); settings: S. cerevisiae wt2 strain growth inhibition, stronger effect = higher value
How it was run: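 This strain belongs to a panel of yeast strains with defined genetic alterations in DNA damage repair or cell cycle control. Compounds are applied, and growth inhibition is measured against vehicle-treated cultures.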

[13] = NCI Yeast Anticancer Drug Screen. Data for the sgs1 strain (AID 173);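 further: 0% = growth of vehicle-only control cultures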; settings: S. cerevisiae sgs1 mutant, stronger effect = higher value
How it was run: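 Growth of a yeast strain bearing a defined genetic alteration is measured after compound treatment. Inhibition is expressed relative to vehicle-only controls.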

[14] = NCI Yeast Anticancer Drug Screen. Data for the mlh1 rad18 strain (AID 175); settings: S. cerevisiae mlh1 rad18 strain growth inhibition, stronger effect = higher value
How it was run: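 Read-out is yeast growth inhibition, calculated against vehicle-only controls. The compound was applied to a strain engineered with DNA damage repair alterations.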

[15] = NCI Yeast Anticancer Drug Screen. Data for the rad18 strain (AID 177); settings: S. cerevisiae rad18 mutant growth inhibition, stronger effect = higher value
How it was run: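 Growth of the mutant yeast strain after compound exposure, normalised to vehicle-only cultures.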

[16] = at 5.0 µM (retest, dose inferred, filed as 0.5)
[17] = at 50.0 µM (retest, dose inferred, filed as 5.0)

Measured: growth inhibition

O/N=c1/ccn(O)c2ccccc12
inactive: [1]; at 1.2 µM 49% | [2]; at 1.2 µM 0% | [2]; at 3.7 µM 8% | [2]; at 11.0 µM 20% | [2]; at 33.0 µM 43% | [2]; at 100.0 µM 61% | [4]; at 1.2 µM -1% | [4]; at 3.7 µM 7% | [4]; at 11.0 µM 23% | [4]; at 33.0 µM 51% | [6]; at 1.2 µM 51% | [9]; at 1.2 µM -8% | [9]; at 3.7 µM -5% | [9]; at 11.0 µM 8% | [9]; at 33.0 µM 37% | [9]; at 100.0 µM 58% | [11]; at 1.2 µM -5% | [11]; at 3.7 µM 5% | [11]; [16] 11% | [11]; at 11.0 µM 24% | [11]; at 33.0 µM 54% | [12]; at 1.2 µM -1% | [12]; at 3.7 µM 14% | [12]; at 11.0 µM 20% | [12]; at 33.0 µM 39% | [12]; at 100.0 µM 58%
active: [1]; at 3.7 µM 91% | [1]; at 11.0 µM 95% | [1]; at 33.0 µM 96% | [1]; at 100.0 µM 95% | [3]; at 1.2 µM 87% | [3]; at 3.7 µM 96% | [3]; at 11.0 µM 97% | [3]; at 33.0 µM 97% | [3]; at 100.0 µM 97% | [4]; at 100.0 µM 84% | [5]; at 1.2 µM 74% | [5]; at 3.7 µM 96% | [5]; [16] 89% | [5]; at 11.0 µM 95% | [5]; at 33.0 µM 96% | [5]; [17] 95% | [5]; at 50.0 µM 96.3% | [5]; at 100.0 µM 96% | [6]; at 3.7 µM 97% | [6]; [16] 94% | [6]; at 11.0 µM 98% | [6]; at 33.0 µM 98% | [6]; [17] 98% | [6]; at 50.0 µM 97.5% | [6]; at 100.0 µM 98% | [7]; at 1.2 µM 96% | [7]; at 3.7 µM 99% | [7]; at 11.0 µM 99% | [7]; at 33.0 µM 99% | [7]; at 100.0 µM 99% | [8]; [16] 87% | [8]; [17] 95% | [8]; at 50.0 µM 97% | [10]; [16] 98% | [10]; [17] 99% | [10]; at 50.0 µM 98.8% | [11]; [17] 72% | [11]; at 50.0 µM 83.2% | [11]; at 100.0 µM 79% | [13]; at 1.2 µM 85% | [13]; at 3.7 µM 94% | [13]; at 11.0 µM 96% | [13]; at 33.0 µM 96% | [13]; at 100.0 µM 96% | [14]; [16] 82% | [14]; [17] 97% | [14]; at 50.0 µM 97.5% | [15]; at 1.2 µM 96% | [15]; at 3.7 µM 98% | [15]; at 11.0 µM 97% | [15]; at 33.0 µM 97% | [15]; at 100.0 µM 97%
